# Test results published in PubChem BioAssay AID449739 (Vanderbilt High Throughput Screening Facility, 2010).
# Screen size: about 100,000 compounds; about 4,200 (4.2%) were called active. The sample holds actives, similar compounds and a random draw of the others, so the mix is not that of the screen.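 Rule for the calls: active = single-dose well whose peak fluorescence ratio is a statistical outlier from its plate by either plate-standardised score or position-corrected B-score; inactive = the rest.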
# Biological target: Voltage-dependent T-type calcium channel subunit alpha-1H (Homo sapiens) (UniProt O95180)
# Sequence (O95180 whole entry, looked up): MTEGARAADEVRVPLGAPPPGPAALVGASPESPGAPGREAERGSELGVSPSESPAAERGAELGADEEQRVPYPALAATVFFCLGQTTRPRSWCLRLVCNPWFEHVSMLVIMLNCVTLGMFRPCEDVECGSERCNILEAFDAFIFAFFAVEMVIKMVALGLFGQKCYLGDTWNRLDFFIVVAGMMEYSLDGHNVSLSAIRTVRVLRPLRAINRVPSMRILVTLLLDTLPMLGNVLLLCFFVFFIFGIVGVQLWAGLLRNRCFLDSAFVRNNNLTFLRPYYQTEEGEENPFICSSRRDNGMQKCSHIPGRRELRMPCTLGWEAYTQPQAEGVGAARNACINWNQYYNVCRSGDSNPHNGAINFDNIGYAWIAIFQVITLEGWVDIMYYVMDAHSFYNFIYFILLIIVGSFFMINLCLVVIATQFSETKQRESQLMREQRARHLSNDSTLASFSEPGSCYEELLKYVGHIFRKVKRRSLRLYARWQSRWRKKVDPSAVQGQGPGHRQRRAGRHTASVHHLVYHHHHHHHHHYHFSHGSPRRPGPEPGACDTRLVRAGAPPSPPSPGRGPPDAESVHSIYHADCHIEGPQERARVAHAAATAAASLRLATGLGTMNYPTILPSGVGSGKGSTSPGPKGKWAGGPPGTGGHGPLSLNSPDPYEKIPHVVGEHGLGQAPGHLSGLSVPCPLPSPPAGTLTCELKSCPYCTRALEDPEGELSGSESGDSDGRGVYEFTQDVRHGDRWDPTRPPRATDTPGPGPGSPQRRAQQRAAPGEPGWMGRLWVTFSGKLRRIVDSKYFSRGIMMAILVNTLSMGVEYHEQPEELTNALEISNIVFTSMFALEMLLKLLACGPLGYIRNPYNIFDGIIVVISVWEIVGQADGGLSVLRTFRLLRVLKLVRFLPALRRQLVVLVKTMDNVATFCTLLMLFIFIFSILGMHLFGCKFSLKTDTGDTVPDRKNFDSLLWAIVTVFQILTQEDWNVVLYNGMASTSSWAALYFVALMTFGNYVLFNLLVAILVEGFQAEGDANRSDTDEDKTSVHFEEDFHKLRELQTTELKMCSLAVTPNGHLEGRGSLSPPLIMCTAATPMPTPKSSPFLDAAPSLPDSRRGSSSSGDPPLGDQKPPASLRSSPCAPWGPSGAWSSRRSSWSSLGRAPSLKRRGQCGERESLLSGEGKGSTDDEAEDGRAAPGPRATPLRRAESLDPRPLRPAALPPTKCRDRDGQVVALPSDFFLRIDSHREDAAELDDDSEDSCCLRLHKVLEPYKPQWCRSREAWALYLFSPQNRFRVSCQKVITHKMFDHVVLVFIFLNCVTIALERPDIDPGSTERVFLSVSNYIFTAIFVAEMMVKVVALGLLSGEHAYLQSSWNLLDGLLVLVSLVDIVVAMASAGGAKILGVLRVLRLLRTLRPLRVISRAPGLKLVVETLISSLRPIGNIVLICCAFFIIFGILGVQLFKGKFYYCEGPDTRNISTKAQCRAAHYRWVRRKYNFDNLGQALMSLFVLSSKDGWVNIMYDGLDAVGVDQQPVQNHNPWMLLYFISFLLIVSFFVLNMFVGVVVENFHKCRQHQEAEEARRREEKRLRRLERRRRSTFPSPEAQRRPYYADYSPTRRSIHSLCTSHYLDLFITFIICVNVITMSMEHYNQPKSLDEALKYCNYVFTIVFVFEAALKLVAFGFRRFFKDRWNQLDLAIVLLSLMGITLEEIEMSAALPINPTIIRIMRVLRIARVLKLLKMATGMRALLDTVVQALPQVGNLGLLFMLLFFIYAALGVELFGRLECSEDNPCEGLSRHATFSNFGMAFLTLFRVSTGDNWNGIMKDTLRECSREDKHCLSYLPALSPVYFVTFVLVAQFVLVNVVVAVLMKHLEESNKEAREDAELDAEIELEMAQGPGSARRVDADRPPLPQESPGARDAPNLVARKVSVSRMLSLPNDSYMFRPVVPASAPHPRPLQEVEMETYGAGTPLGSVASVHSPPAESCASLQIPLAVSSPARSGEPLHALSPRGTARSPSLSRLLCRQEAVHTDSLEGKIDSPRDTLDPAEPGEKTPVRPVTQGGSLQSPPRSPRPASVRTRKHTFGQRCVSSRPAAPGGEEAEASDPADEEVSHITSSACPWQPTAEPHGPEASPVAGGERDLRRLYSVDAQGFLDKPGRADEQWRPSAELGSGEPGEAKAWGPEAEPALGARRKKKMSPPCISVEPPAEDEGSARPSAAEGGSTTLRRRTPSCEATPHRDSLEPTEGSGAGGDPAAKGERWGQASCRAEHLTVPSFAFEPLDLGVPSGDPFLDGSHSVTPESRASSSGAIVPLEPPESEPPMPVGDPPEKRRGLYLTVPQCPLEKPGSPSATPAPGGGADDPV
# Assay: Cav3.2 calcium influx blockers – cell-based, Fluo-4 calcium fluorescence, FDSS, MLSMR library, primary screen (AID 449739)
# Conditions: Cav3.2-expressing cells, at 10 µM, hits give low values
row,SMILES,B-score
1,COc1ccc(-c2cn(-c3ccc(C)cc3)c(=O)n2CC(=O)Nc2ccc(OC)c(OC)c2)cc1,-1.46 (inactive)
2,COc1ccc(N2CCN(C(=O)c3ccc4c(Cl)c5c(nc4c3)CCCC5)CC2)cc1,-0.0196 (inactive)
3,CCOc1ccc(Nc2nc(Cc3nnc(SCC(=O)NC4CCCC4)n3C)cs2)cc1,-0.148 (inactive)
4,Cc1ccc(Cl)cc1NC(=O)COC(=O)C1CCCCC1,-0.13 (inactive)
5,CC1(OC(=O)C2CCCC2)C(=O)C=C2C=C(c3ccc(C#N)cc3)OC=C2C1=O (stereo not given),-0.314 (inactive)
6,CC1=CC(C)(C)Nc2ccc(OC(=O)CN3C(=O)C4CCCCC4C3=O)cc21 (stereo not given),-0.00954 (inactive)
7,CNC(=O)c1ccc2nc(NC(C)=O)sc2c1,1.09 (inactive)
8,N#Cc1ccc(-c2ccc(Cl)cc2)nc1Oc1ccc(F)cc1,-0.421 (inactive)
9,CC(C)(C)NC(=O)C(c1ccco1)N(Cc1ccc2c(c1)OCO2)C(=O)Cn1nnc2ccccc21 (stereo not given),-1.57 (inactive)
10,CCN(CC)C(=O)CN(c1cccc(OC)c1)S(=O)(=O)c1ccc(C)cc1,0.247 (inactive)
11,CCNC(=S)NNC(=O)Cc1ccccc1,0.703 (inactive)
12,Cc1cc2cc3c(N)[nH]nc3nc2cc1C,0.083 (inactive)
13,CCC(=O)Nc1cccc(C2=NOC3(C2)C[C@@H](C(N)=O)N(C(=O)c2cc([N+](=O)[O-])cc([N+](=O)[O-])c2C)C3)c1 (stereo not given in full),0.296 (inactive)
14,O=C(NNS(=O)(=O)c1ccc(Cl)cc1)C1CCN(Cc2ccccc2)CC1,0.455 (inactive)
15,NC(=O)CSc1c[nH]c2ccccc12,0.666 (inactive)
16,COc1ccc(NC(=O)CSc2nc(NS(=O)(=O)c3ccc(C)cc3)cc(=O)[nH]2)cc1,-6.39 (active)
17,O=C(Nc1ccc(Oc2ccccc2)cc1)c1ccco1,-0.246 (inactive)
18,CCCCn1ccnc1C(=O)c1cccc(S(=O)(=O)N2c3ccccc3CC2C)c1 (stereo not given),-5.72 (active)
19,O=C(COC(=O)C12CC3CC(CC(C3)C1)C2)NCc1ccco1,-0.704 (inactive)
20,COC(=O)C1C(=O)NCC1c1ccc(OC)cc1 (stereo not given),0.134 (inactive)
21,C=CCn1c(Cn2nnc3ccccc32)nnc1SCC(=O)N/N=C/c1cc(Br)cc(OC)c1O,0.722 (inactive)
22,Cc1cc(C)cc(N(CC(=O)NCC2CCCO2)S(=O)(=O)c2c(C)noc2C)c1 (stereo not given),0.883 (inactive)
23,CCOC(=O)c1ccc(N2C(=O)CC(N(C)Cc3ccccc3)C2=O)cc1 (stereo not given),0.0731 (inactive)

row,SMILES,B-score
1,CCCOc1ccc(N2C(=O)CC(N(CCc3ccc(S(N)(=O)=O)cc3)C(C)=O)C2=O)cc1 (stereo not given),-0.148 (inactive)
2,c1ccc(CSc2nnc(-c3ccco3)c(-c3ccco3)n2)cc1,0.232 (inactive)
3,COC(=O)c1c(-c2cccs2)csc1NC(=O)CSc1ncnc2sc(C)c(C)c12,-0.978 (inactive)
4,COC(=O)C1=C(Nc2ccc(OC)cc2)C=C(C)C(C(=O)OC)C1c1ccc(C)cc1 (stereo not given),-5.75 (active)
5,O=C(c1ccc(-n2cnnn2)cc1)N1CCN(C(c2ccccc2)c2ccccc2)CC1,-4.29 (active)
6,CCCn1c(C)cc(C(=O)COC(=O)c2c(C)nn(-c3ccccc3)c2C)c1C,-3.42 (inactive)
7,N#Cc1nc(COc2ccc(-c3ccccc3)cc2)oc1NCc1cccnc1,-1.76 (inactive)
8,CCOC(=O)c1ccc(NC(=O)c2nc[nH]c2C(=O)N[C@@H](CCCCNC(=O)OC(C)(C)C)C(=O)OC(C)(C)C)cc1,-0.307 (inactive)
9,C/C=C\C=C\C(=O)N1CC2(CC(c3cccc(NC(=O)/C(C)=C\C)c3)=NO2)C[C@H]1C(N)=O (stereo not given in full),0.133 (inactive)
10,CC(C)(C)OC(=O)NCCCC1=CC2=CC(=O)C(C)(OC(=O)c3ccco3)C(=O)C2=CO1 (stereo not given),0.291 (inactive)
11,Cc1ccc(C(=O)NNC(=O)OC(C)(C)C)c(Cl)c1,-0.27 (inactive)
12,Cc1nn(C(=O)c2ccoc2C)c(N)c1-c1ccccc1,-1.25 (inactive)
13,O=S(=O)(NCc1cccnc1)c1ccc(Cl)nc1,0.0815 (inactive)
14,O=C1C(=O)N(CCN2CCOCC2)C(c2ccccn2)/C1=C(/O)c1ccc(Cl)cc1 (stereo not given),-0.156 (inactive)
15,CCCCN1C(N)=NC[C@@H]1CC1CCCCC1,0.078 (inactive)
16,Cc1ccc(C)c(NC(=O)CSc2nnc(Cc3cccn3C)n2-c2ccc(F)cc2)c1,-2.84 (inactive)
17,Cc1ccc(C(C(=O)NCc2ccco2)N(CC2CCCO2)C(=O)Cn2nnc3ccccc32)cc1 (stereo not given),0.195 (inactive)
18,Cc1cccc(NC(=O)C(C)N2C(=O)C3C4CC(C(Br)C4Br)C3C2=O)c1 (stereo not given),-4.83 (active)
19,C=C1CCN([C@H](C(=O)NCc2cc(OC)c(OC)c(OC)c2)C(C)C)S(=O)(=O)c2ccccc21,1.03 (inactive)
20,COc1cc(/C=N/O)cc(Br)c1OS(=O)(=O)c1ccc(C)cc1,-2.65 (inactive)
21,CC1(C)C=C2[C@H]3CC[C@@H]4[C@@]5(C)CCC(=O)C(C)(C)[C@@H]5CC[C@@]4(C)[C@]3(C)CC[C@@]2(C(=O)O)CC1,-0.0499 (inactive)
22,CCOC(=O)C[C@H]1c2ccc(C(F)(F)F)cc2S(=O)(=O)N1c1ccccc1,-2.6 (inactive)
23,COc1cc(NC(=O)c2cncc(-c3ccc(C#N)cc3)c2)cc(C(=O)Nc2cccc(C(F)(F)F)c2)c1,0.721 (inactive)

row,SMILES,B-score
1,CCc1nnc(NC(=O)CSc2nnc(Cc3ccccc3)n2-c2ccc(OC)cc2)s1,-1.29 (inactive)
2,CCOC(=O)C1=C(CNC2CCCCC2)NC(=O)NC1c1cc(C)ccc1C (stereo not given),-3.93 (active)
3,O=C(CN1CCN(C(=O)c2ccco2)CC1)Nc1ccc2c(c1)OCO2,0.902 (inactive)
4,CCOc1c2ccc(C(=O)NCc3ccc(OC(F)(F)F)cc3)cc2nn1C,-1.9 (inactive)
5,Cc1ccc2cc(CCNC(=O)c3ccc4c(c3)OCO4)c(=O)[nH]c2c1,0.446 (inactive)
6,Cc1ccccc1OCC(=O)NCC(=O)OCC(=O)c1ccc2ccccc2c1,-0.0134 (inactive)
7,COCCOCCn1cnc2ccccc21,0.734 (inactive)
8,COc1ccc(-c2n[nH]c(C)c2-c2ccc(OC)c(OC)c2)c(O)c1,-1.02 (inactive)
9,COc1ccc2cc1Oc1ccc(cc1)C[C@H]1c3cc(c(OC)cc3CCN1C)Oc1c(O)c(OC)cc3c1[C@H](C2)N(C)CC3,1.81 (inactive)
10,COc1cccc(-c2nnc(SCCOc3ccc4c(C)cc(=O)oc4c3)o2)c1,1.22 (inactive)
11,O=C(O)C1CC=CCC1C(=O)Nc1ccccc1C(=O)N1CCN(c2ccccc2)CC1 (stereo not given),0.0959 (inactive)
12,O=C(CCCOc1ccccc1)NCc1ccco1,-0.629 (inactive)
13,CN(c1ccc(C(=O)NCc2ccccn2)cc1)S(C)(=O)=O,0.091 (inactive)
14,NC(N)=NCCCc1cn(CC(=O)N2CCNCC2)nn1,0.0996 (inactive)
15,Cc1ccc(-c2nc3ccccc3[nH]2)cc1NC(=O)c1sc2ccccc2c1Cl,-3.3 (inactive)
16,O=C(CCc1ccc(S(=O)(=O)NC2CCCCC2)cc1)NCc1ccccc1,-2.7 (inactive)
17,NS(=O)(=O)c1ccc(Nc2nc(-c3ccccc3)cs2)cc1,0.0269 (inactive)
18,COc1cc(OC)c2ccc(=O)oc2c1C(CCN1CCN(c2ccccc2)CC1)c1ccc2c(c1)OCO2 (stereo not given),-0.318 (inactive)
19,C=CCn1c(SCC(=O)NCc2ccccc2)nnc1-c1cc(Br)ccc1O,-6.89 (active)
20,Nc1ccccc1SCc1cc([N+](=O)[O-])cc2c1OCOC2,-4.25 (active)
21,Cc1cccc2cc(C#N)c(N3CCCC3)nc12,-0.395 (inactive)
22,Cc1onc(-c2ccccc2Cl)c1C(=O)NCCn1ccc2ccccc21,-3.91 (active)
23,Cc1ccc(CNC(=O)C2CC(c3ccccc3[N+](=O)[O-])=NO2)o1 (stereo not given),-1.03 (inactive)

row,SMILES,B-score
1,C[C@@H]1NC(=O)c2cc([N+](=O)[O-])cc(F)c2NCCC[C@@H](C(N)=O)NC(=O)[C@H](CC(N)=O)NC1=O,0.0125 (inactive)
2,CCCOc1ccc(NC(=O)C2CCCNC2=O)cc1 (stereo not given),-0.159 (inactive)
3,CCCc1nc2ccccc2c(=O)n1NC(=O)c1c(O)c2ccccc2[nH]c1=O,-3.3 (active)
4,N#CC1=C(N)Oc2c(sc3ccccc23)C1c1ccco1 (stereo not given),-4.64 (active)
5,c1ccc(-n2nnnc2NC2CCCCCC2)cc1,0.00228 (inactive)
6,CCN(CC)CCN1C(=O)C(=O)/C(=C(/O)c2cnn(-c3ccccc3)c2C)C1c1cccs1 (stereo not given),0.414 (inactive)
7,O=c1cc(-c2ccccc2)[nH]c2cc(F)ccc12,-1.92 (inactive)
8,Brc1ccc(C2=CC(c3ccco3)n3ncnc3N2)cc1 (stereo not given),-4.77 (active)
9,CCOC(=O)N1CCN(C(=O)CN(C2CCCCC2)S(C)(=O)=O)CC1,-0.0305 (inactive)
10,O=C(Nc1nnc(CCOCCOCCc2nnc(NC(=O)c3ccco3)s2)s1)c1ccco1,0.766 (inactive)
11,COc1ccccc1N(C(=O)Cn1nnc2ccccc21)C(C(=O)NCc1ccco1)c1ccc(C)o1 (stereo not given),-6.1 (active)
12,c1ccc2c(CSCc3nc4ccccc4[nH]3)cccc2c1,-7.7 (active)
13,O=C(CSCc1ccccc1Cl)NNC(=O)c1ccccc1,-0.234 (inactive)
14,CCCCn1c(CN2CCN(CCO)CC2)nc2ccccc21,1.86 (inactive)
15,Cc1ccc(/C=N\n2c(-c3ccccc3)n[nH]c2=S)s1,-0.0777 (inactive)
16,CC(C)=CC(=O)Nc1nnc(-c2ccc(F)cc2)s1,0.294 (inactive)
17,O=C(CCCn1c(SCC(=O)c2ccc(F)cc2)nc2ccccc2c1=O)NCc1ccco1,-2.82 (inactive)
18,NC(=O)N1CCCC1C(=O)Nc1ccc(Cl)c(Cl)c1 (stereo not given),-0.377 (inactive)
19,O=C(COc1ccccc1)NCc1ccc2c(c1)OCO2,-1.91 (inactive)
20,COc1cccc(N(C(=O)c2ccn[nH]2)C2(C(=O)Nc3c(C)cccc3C)CCCCC2)c1,-4.96 (active)
21,O=C(c1ccc(Cl)cc1)c1cnc(Nc2ccccc2)s1,0.657 (inactive)
